Reference: PubChem BioAssay (NCI)
Compounds without any hit were thinned out: in the full panel of roughly 83,000, 20% have a hit.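 Note: values are percent growth. 100 is the growth of untreated cells, values between 100 and 0 indicate rising inhibition; between -100 and 0 indicates cell death.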 Active and inactive are the calls of the source. How the source made its calls: active means growth percent below 10; inactive means the rest.

Tests used:
Experiment in all cases: NCI-60 one-dose screen, 48 h (100 = growth as untreated, 0 = no growth, -100 = all killed)
Conditions in all cases: 10 µM unless noted
DU-145 prostate = tested on: DU-145 prostate
K-562 leukemia = tested on: K-562 leukemia
MALME-3M melanoma = tested on: MALME-3M melanoma
MDA-MB-231 breast = tested on: MDA-MB-231 breast
RXF 393 renal = tested on: RXF 393 renal
SF-268 CNS = tested on: SF-268 CNS
SF-539 CNS = tested on: SF-539 CNS
UACC-257 melanoma = tested on: UACC-257 melanoma
M14 melanoma = tested on: M14 melanoma
HCT-15 colon = tested on: HCT-15 colon
HT29 colon = tested on: HT29 colon
SNB-75 CNS = tested on: SNB-75 CNS
SNB-19 CNS = tested on: SNB-19 CNS
U251 CNS = tested on: U251 CNS
PC-3 prostate = tested on: PC-3 prostate
SK-MEL-5 melanoma = tested on: SK-MEL-5 melanoma
UACC-62 melanoma = tested on: UACC-62 melanoma
LOX IMVI melanoma = tested on: LOX IMVI melanoma
SK-MEL-28 melanoma = tested on: SK-MEL-28 melanoma
SF-295 CNS = tested on: SF-295 CNS

Measured: growth

COc1ccc(/C=C\c2cc(OC)c(OC)c(OC)c2)cc1OCC(=O)Nc1nc2ccc(F)cc2s1
inactive: DU-145 prostate 30.2% | K-562 leukemia 38.1% | MALME-3M melanoma 38.3% | MDA-MB-231 breast 46.7% | SF-268 CNS 49.2% | SF-539 CNS 26.7% | UACC-257 melanoma 51% | M14 melanoma 51.9% | HCT-15 colon 45% | HT29 colon 39.9% | SNB-75 CNS 15.6% | SNB-19 CNS 72.6% | U251 CNS 21.2% | PC-3 prostate 40.4% | UACC-62 melanoma 32.4% | LOX IMVI melanoma 19.1% | SK-MEL-28 melanoma 69.5%
active: RXF 393 renal 9.41% | SK-MEL-5 melanoma -0.28%

CC1(C)N=C(N)N=C(N)N1c1cccc(CCCCc2ccc(Cl)c(S(=O)(=O)F)c2)c1
inactive: DU-145 prostate 47.5% | K-562 leukemia 16.4% | MALME-3M melanoma 56% | MDA-MB-231 breast 69.8% | SF-268 CNS 35.9% | SF-295 CNS 39% | SF-539 CNS 19.9% | UACC-257 melanoma 33.6% | M14 melanoma 39% | HCT-15 colon 66.6% | HT29 colon 12.5% | SNB-75 CNS 62.2% | SNB-19 CNS 45.9% | U251 CNS 35.3% | PC-3 prostate 24.1% | SK-MEL-5 melanoma 16.4% | UACC-62 melanoma 15.3% | LOX IMVI melanoma 16.5% | SK-MEL-28 melanoma 70.2%

CC(=O)OCC1O[C@@H]([S-])C(OC(C)=O)[C@H](OC(C)=O)[C@@H]1OC(C)=O.[Au+].c1ccc(CN2[CH-]N(Cc3ccccc3)C(c3ccccc3)=C2c2ccccc2)cc1
active: K-562 leukemia 1.59% | MALME-3M melanoma -30.2% | MDA-MB-231 breast -29.4% | RXF 393 renal -52.3% | HCT-15 colon -63% | U251 CNS -59.3% | UACC-62 melanoma 8.41% | LOX IMVI melanoma -65.7% | SK-MEL-28 melanoma -56.8%
inactive: DU-145 prostate 68.5% | SF-268 CNS 33.4% | SF-539 CNS 70.7% | UACC-257 melanoma 65.5% | M14 melanoma 48.5% | HT29 colon 50.3% | SNB-75 CNS 40.8% | SNB-19 CNS 36.8% | PC-3 prostate 39.4% | SK-MEL-5 melanoma 48.5%

O=C(O)CNC(=O)C(Cl)(Cl)Cl
inactive: DU-145 prostate 107% | K-562 leukemia 108% | MALME-3M melanoma 97.6% | MDA-MB-231 breast 103% | RXF 393 renal 92.1% | SF-268 CNS 104% | SF-539 CNS 103% | UACC-257 melanoma 88% | M14 melanoma 107% | HCT-15 colon 96% | HT29 colon 97.1% | SNB-75 CNS 85.1% | SNB-19 CNS 100% | U251 CNS 84.8% | PC-3 prostate 91.6% | SK-MEL-5 melanoma 99% | UACC-62 melanoma 102% | LOX IMVI melanoma 99% | SK-MEL-28 melanoma 96.6%

CC(C)(N)Cc1ccccc1
inactive: DU-145 prostate 115% | K-562 leukemia 92.8% | MALME-3M melanoma 112% | MDA-MB-231 breast 119% | SF-268 CNS 113% | SF-295 CNS 98.1% | SF-539 CNS 107% | UACC-257 melanoma 101% | M14 melanoma 105% | HCT-15 colon 105% | HT29 colon 97.2% | SNB-75 CNS 103% | SNB-19 CNS 108% | U251 CNS 105% | PC-3 prostate 88.9% | SK-MEL-5 melanoma 116% | UACC-62 melanoma 107% | LOX IMVI melanoma 103% | SK-MEL-28 melanoma 116%

CC1(C)N=C(N)N=C(N)N1c1ccc(CCCCc2ccc(Cl)c(S(=O)(=O)F)c2)c(Cl)c1
inactive: DU-145 prostate 35.3% | MALME-3M melanoma 17.4% | MDA-MB-231 breast 52.6% | SF-268 CNS 18.7% | SF-295 CNS 18.7% | SF-539 CNS 14% | UACC-257 melanoma 18.3% | M14 melanoma 20.7% | HCT-15 colon 37.3% | HT29 colon 16.3% | SNB-75 CNS 35.1% | SNB-19 CNS 31.6% | U251 CNS 28.8% | PC-3 prostate 15.1% | SK-MEL-5 melanoma 10.6% | UACC-62 melanoma 16.2% | LOX IMVI melanoma 13.6% | SK-MEL-28 melanoma 58.2%
active: K-562 leukemia 9.3%

O=[As](O)(O)c1ccccc1[As](=O)(O)O
inactive: DU-145 prostate 109% | K-562 leukemia 107% | MALME-3M melanoma 115% | MDA-MB-231 breast 103% | RXF 393 renal 120% | SF-268 CNS 99.3% | SF-539 CNS 96.3% | UACC-257 melanoma 101% | M14 melanoma 116% | HCT-15 colon 91.1% | HT29 colon 109% | SNB-75 CNS 116% | SNB-19 CNS 109% | U251 CNS 93.6% | PC-3 prostate 93.3% | SK-MEL-5 melanoma 107% | UACC-62 melanoma 98.5% | LOX IMVI melanoma 87.6% | SK-MEL-28 melanoma 117%

C=CCc1cc2c(cc1OCC)OCO2
inactive: DU-145 prostate 108% | K-562 leukemia 114% | MALME-3M melanoma 116% | MDA-MB-231 breast 110% | SF-268 CNS 94.8% | SF-295 CNS 93.6% | SF-539 CNS 99.1% | UACC-257 melanoma 105% | M14 melanoma 92.9% | HCT-15 colon 96.5% | HT29 colon 87.7% | SNB-75 CNS 106% | SNB-19 CNS 99.7% | U251 CNS 107% | PC-3 prostate 80.8% | SK-MEL-5 melanoma 103% | UACC-62 melanoma 108% | LOX IMVI melanoma 94.2% | SK-MEL-28 melanoma 102%

Clc1ccc2nnnn2n1
inactive: MALME-3M melanoma 66.2% | MDA-MB-231 breast 36.8% | SF-268 CNS 25% | SF-295 CNS 67.7% | SF-539 CNS 47% | UACC-257 melanoma 41.1% | M14 melanoma 37.7% | HCT-15 colon 24.7% | HT29 colon 12.9% | SNB-75 CNS 80.3% | SNB-19 CNS 91.7% | U251 CNS 34.4% | PC-3 prostate 25.7% | SK-MEL-5 melanoma 30.2% | UACC-62 melanoma 45.4% | LOX IMVI melanoma 16.3% | SK-MEL-28 melanoma 51.9%
active: DU-145 prostate 3.28% | K-562 leukemia -11.3%

COC1=CC(=O)O[C@@H](/C=C/c2ccc3c(c2)OCO3)C1
inactive: DU-145 prostate 141% | K-562 leukemia 93.9% | MALME-3M melanoma 119% | MDA-MB-231 breast 107% | SF-268 CNS 111% | SF-295 CNS 122% | SF-539 CNS 107% | UACC-257 melanoma 120% | M14 melanoma 109% | HCT-15 colon 103% | HT29 colon 111% | SNB-75 CNS 116% | SNB-19 CNS 101% | U251 CNS 97.9% | PC-3 prostate 83.5% | SK-MEL-5 melanoma 116% | UACC-62 melanoma 94% | LOX IMVI melanoma 98.2% | SK-MEL-28 melanoma 120%

ClCCN(CCCl)c1nc(Cl)c(C2CC(c3ccccc3)=NN2c2cc(Cl)cc(Cl)c2)s1 (stereo not drawn)
inactive: DU-145 prostate 107% | K-562 leukemia 99.1% | MALME-3M melanoma 103% | MDA-MB-231 breast 98.7% | SF-268 CNS 96.7% | SF-295 CNS 107% | SF-539 CNS 101% | UACC-257 melanoma 95.9% | M14 melanoma 108% | HCT-15 colon 104% | HT29 colon 101% | SNB-75 CNS 96.4% | SNB-19 CNS 98.7% | U251 CNS 99.4% | PC-3 prostate 93.7% | SK-MEL-5 melanoma 102% | UACC-62 melanoma 92.9% | LOX IMVI melanoma 99.2% | SK-MEL-28 melanoma 106%

CCOC(=O)C(Cc1ccc(N(CCCl)CCCl)cc1)NC(=O)C(CC(C)C)NC(C)=O (stereo not drawn)
inactive: DU-145 prostate 14.3% | K-562 leukemia 12.6% | MDA-MB-231 breast 51.6% | SF-539 CNS 13.2% | UACC-257 melanoma 24.2% | HCT-15 colon 35% | SNB-75 CNS 41.6% | SNB-19 CNS 57.6% | U251 CNS 25.5% | PC-3 prostate 60.9% | SK-MEL-5 melanoma 60.8% | UACC-62 melanoma 13.1%
active: MALME-3M melanoma -33% | RXF 393 renal -15.5% | SF-268 CNS 5.5% | M14 melanoma -4.57% | HT29 colon 8.7% | LOX IMVI melanoma -15.6% | SK-MEL-28 melanoma 6.21%

O=C(O)c1ccc([S-])cc1.[Au+].c1ccc(CN2[CH-]N(Cc3ccccc3)C(c3ccccc3)=C2c2ccccc2)cc1
active: DU-145 prostate -47.2% | K-562 leukemia -16.9% | MALME-3M melanoma -68.6% | MDA-MB-231 breast -62.5% | RXF 393 renal -88.9% | SF-268 CNS -42.7% | SF-539 CNS -1.4% | UACC-257 melanoma -19.1% | M14 melanoma -48.1% | HCT-15 colon -89.3% | HT29 colon -24.7% | SNB-75 CNS -9.88% | SNB-19 CNS -66.8% | U251 CNS -82.5% | PC-3 prostate -25.6% | SK-MEL-5 melanoma -92.9% | UACC-62 melanoma -51.6% | LOX IMVI melanoma -78.9% | SK-MEL-28 melanoma -20.2%

CCCCCC1(CCBr)C(=O)NC(=O)NC1=O
inactive: DU-145 prostate 109% | K-562 leukemia 94.1% | MALME-3M melanoma 108% | MDA-MB-231 breast 107% | RXF 393 renal 107% | SF-539 CNS 96.6% | UACC-257 melanoma 91% | M14 melanoma 112% | HCT-15 colon 97.7% | HT29 colon 107% | SNB-75 CNS 99.2% | SNB-19 CNS 111% | U251 CNS 93.4% | PC-3 prostate 100% | SK-MEL-5 melanoma 109% | UACC-62 melanoma 108% | LOX IMVI melanoma 104% | SK-MEL-28 melanoma 118%

ClCCN(CCCl)Cc1ccc(Nc2ccnc3cc(Cl)ccc23)cc1
active: RXF 393 renal -59.1% | SF-539 CNS -20.2%
inactive: DU-145 prostate 18.6% | K-562 leukemia 35.6% | MALME-3M melanoma 57.4% | MDA-MB-231 breast 56.3% | SF-268 CNS 25.3% | UACC-257 melanoma 56.2% | M14 melanoma 49.7% | HCT-15 colon 48.2% | HT29 colon 10.2% | SNB-75 CNS 45.1% | SNB-19 CNS 60.8% | U251 CNS 22.4% | PC-3 prostate 47.3% | SK-MEL-5 melanoma 54.2% | UACC-62 melanoma 26.8% | LOX IMVI melanoma 20.1% | SK-MEL-28 melanoma 67.1%

[Au+].[N-]=C=O.c1ccc(CN2[CH-]N(Cc3ccccc3)C(c3ccccc3)=C2c2ccccc2)cc1
inactive: DU-145 prostate 86.5% | K-562 leukemia 20.8% | MALME-3M melanoma 70% | MDA-MB-231 breast 86.4% | RXF 393 renal 83% | SF-268 CNS 84.5% | SF-539 CNS 110% | UACC-257 melanoma 99.8% | M14 melanoma 81.3% | HCT-15 colon 51.9% | HT29 colon 88.4% | SNB-75 CNS 79.2% | SNB-19 CNS 58.7% | U251 CNS 47.8% | PC-3 prostate 84.1% | SK-MEL-5 melanoma 96.9% | UACC-62 melanoma 78% | LOX IMVI melanoma 94.7% | SK-MEL-28 melanoma 92.8%
